Data as given in the supplement of paper PMC10338343.
± gives the standard deviation. In all, about 8,200 sequences were measured (“pre-steady-state target cleavage rate”: median about 0.024, highest 2% from about 1.3 on). What follows is part of a selection rich in the highest values, with near analogues and random picks from the rest.

Test system: MIWI (PIWIL1) piRISC loaded with L1MC piRNA (30 nt)
Assay: pre-steady-state target cleavage rate (min^-1); MIWI and MILI are mouse PIWI proteins and EfPiwi is from a freshwater sponge; tags in brackets are library labels; higher = faster piRNA-guided slicing of the target
Details: guide: L1MC piRNA 5'p-UAACUAAAUACUAUGCAAGCUGUAGGUCCU
Outline: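 With or without 500 nM GTSF1 partner protein, 1 nM active affinity-purified piRISC carrying one synthetic guide was mixed with 0.1 nM transcribed, DNA-blocked target RNA library in HEPES–potassium acetate buffer at 33 °C for 0–8 or 0–960 min. Uncleaved targets were sequenced and normalised to depth and to weakly complementary targets, three trials were pooled, and k3 was capped at 0.0001 min^-1. The pre-steady-state cleavage rate came from a burst-and-steady-state fit.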

[1] = auxiliary factor: 500 nM mouse GTSF1
[2] = auxiliary factor: none (no GTSF1)

## AGGACCUACAGCUUGCUUAGUAUAUAGUUA
[1]
  pre-steady-state target cleavage rate: 0.762 ± 0.071
[2]
  pre-steady-state target cleavage rate: 0.0291 ± 0.0082

## UCGACCAUGAGCUUGCAUAGUAUUUAGUAA
[1]
  pre-steady-state target cleavage rate: 0.804 ± 0.049
[2]
  pre-steady-state target cleavage rate: 0.0343 ± 0.0083

## UGGACCUACAGCUUGCAUACUUUUUAGUUA
[1]
  pre-steady-state target cleavage rate: 0.0337 ± 0.0046
[2]
  pre-steady-state target cleavage rate: 0.00745 ± 0.0014

## UCCAACUACAGCUUGCAUAGUAUUUAGUUA
[1]
  pre-steady-state target cleavage rate: 0.646 ± 0.038
[2]
  pre-steady-state target cleavage rate: 0.0478 ± 0.0076

## ACGACCUACAGCUUGCAUAGUAUUUAGUAA
[1]
  pre-steady-state target cleavage rate: 1.11 ± 0.042
[2]
  pre-steady-state target cleavage rate: 0.0771 ± 0.016

## UCCUGCUAGAGCUUGCAUAGUAUUUACAAA
[1]
  pre-steady-state target cleavage rate: 0.186 ± 0.047

## UCGACCUACAGCAUGCAUAGUAUUUAGUUA
[1]
  pre-steady-state target cleavage rate: 1.48 ± 0.049
[2]
  pre-steady-state target cleavage rate: 0.0548 ± 0.013

## UCCACCUACAGCUUCGAUAGUAUUUAGAAA
[1]
  pre-steady-state target cleavage rate: 0.0807 ± 0.021

## UGGAGCCUACAGCUUGCAUAGUAUUUAGUUA
[1]
  pre-steady-state target cleavage rate: 1.41 ± 0.1
[2]
  pre-steady-state target cleavage rate: 0.0757 ± 0.013

## AGGACCUUCAGCUUCCAUAGUAUUUAGUUA
[1]
  pre-steady-state target cleavage rate: 0.101 ± 0.023
[2]
  pre-steady-state target cleavage rate: 0.00546 ± 0.0024

## UGGACCUAUAGCUUGCAUAGUAUUUAGUUA
[1]
  pre-steady-state target cleavage rate: 1.23 ± 0.054
[2]
  pre-steady-state target cleavage rate: 0.0564 ± 0.011

## UCCACCUACAGCUUGCUUAGUAUAUAGUUA
[1]
  pre-steady-state target cleavage rate: 0.357 ± 0.027
[2]
  pre-steady-state target cleavage rate: 0.0111 ± 0.0025

## UCCACCUACAGCUUGCAUAGUAUUUACUUA
[1]
  pre-steady-state target cleavage rate: 0.378 ± 0.044
[2]
  pre-steady-state target cleavage rate: 0.0369 ± 0.0085

## UCCUGCUUGAGCUUGCAUAGUAUUUAGUAA
[1]
  pre-steady-state target cleavage rate: 0.491 ± 0.051
[2]
  pre-steady-state target cleavage rate: 0.0206 ± 0.004

## UCGACCUAGAGCUUGGAUAGUAUUUAGUUA
[1]
  pre-steady-state target cleavage rate: 1.25 ± 0.042
[2]
  pre-steady-state target cleavage rate: 0.0475 ± 0.0077

## UCCUCCUAGAGCUUGCUUAGUAUUUAGUUA
[1]
  pre-steady-state target cleavage rate: 1.04 ± 0.059
[2]
  pre-steady-state target cleavage rate: 0.0213 ± 0.0041

## UGGACCUACAGCUUGCUAGUAUUUAGUUA
[1]
  pre-steady-state target cleavage rate: 0.0515 ± 0.013
[2]
  pre-steady-state target cleavage rate: 0.00386 ± 0.0022

## UCCUCCUACACCUAGCAUAGUAUUUAGUUA
[1]
  pre-steady-state target cleavage rate: 0.657 ± 0.057
[2]
  pre-steady-state target cleavage rate: 0.0111 ± 0.0022

## UCCUGCUACAGCCUGCAUAGUAUUUAGUUA
[1]
  pre-steady-state target cleavage rate: 0.976 ± 0.05
[2]
  pre-steady-state target cleavage rate: 0.0598 ± 0.011

## UCCUGCUGCAGCUUGCAUAGUAUUUAGUUA
[1]
  pre-steady-state target cleavage rate: 1.27 ± 0.058
[2]
  pre-steady-state target cleavage rate: 0.0512 ± 0.011

## UCCUCCUACAGCCUGCAUAGUAUUUAGUUA
[1]
  pre-steady-state target cleavage rate: 1.18 ± 0.038
[2]
  pre-steady-state target cleavage rate: 0.056 ± 0.0094

## UCCUGGAUGAGCUUGCAUAGUAUUUUCUAA
[1]
  pre-steady-state target cleavage rate: 0.222 ± 0.052

## UCGACCUACAGCUUGCAUAGUAUUUAGUUA [g2:g28:cont:t1A]
[1]
  pre-steady-state target cleavage rate: 1.56 ± 0.056
[2]
  pre-steady-state target cleavage rate: 0.0936 ± 0.017

## UGGACUUACAGCUUGCAUAGUAUUUAGUUA
[1]
  pre-steady-state target cleavage rate: 1.45 ± 0.063
[2]
  pre-steady-state target cleavage rate: 0.081 ± 0.013

## AGGACCGACAGCUUGCAUAGUAUUUAGUUA
[1]
  pre-steady-state target cleavage rate: 1.21 ± 0.058
[2]
  pre-steady-state target cleavage rate: 0.0903 ± 0.017

## UCGACCUACAGCUUGCAUAGUAUUUAGUA
[1]
  pre-steady-state target cleavage rate: 0.778 ± 0.039
[2]
  pre-steady-state target cleavage rate: 0.0159 ± 0.0051

## AGGACCAACAGCUUGCUUAGUAUUUAGUUA
[1]
  pre-steady-state target cleavage rate: 1.31 ± 0.066
[2]
  pre-steady-state target cleavage rate: 0.0459 ± 0.0084

## UCGACCUACAGCAAGCAUAGUAUUUAGUUA
[1]
  pre-steady-state target cleavage rate: 1.4 ± 0.083
[2]
  pre-steady-state target cleavage rate: 0.00748 ± 0.0028

## UCCACCUACAUCUUGCAUAGUAUUUAGUUA
[1]
  pre-steady-state target cleavage rate: 0.85 ± 0.036
[2]
  pre-steady-state target cleavage rate: 0.0567 ± 0.0096

## UCCUCGCUACAGCUUGCAUAGUAUUUAGUUA
[1]
  pre-steady-state target cleavage rate: 0.831 ± 0.05
[2]
  pre-steady-state target cleavage rate: 0.0517 ± 0.0088

## AGGACCUACAGCUUGGUUAGUAUUUACAAA
[1]
  pre-steady-state target cleavage rate: 0.0786 ± 0.021

## UCCUCGAUCAGCUUGCAUAGUAUUUAGAAA
[1]
  pre-steady-state target cleavage rate: 0.422 ± 0.044
[2]
  pre-steady-state target cleavage rate: 0.00569 ± 0.0022

## UGAACCUACAGCUUGCAUAGUAUUUAGUUA
[1]
  pre-steady-state target cleavage rate: 1.63 ± 0.068
[2]
  pre-steady-state target cleavage rate: 0.0751 ± 0.015

## UGGACCUACAGCAAGCAUAGUAUUUAGUAA
[1]
  pre-steady-state target cleavage rate: 0.898 ± 0.11
[2]
  pre-steady-state target cleavage rate: 0.0053 ± 0.0019

## UGGACCUACUGCAUGCAUAGUAUUUAGUUA
[1]
  pre-steady-state target cleavage rate: 1.27 ± 0.08
[2]
  pre-steady-state target cleavage rate: 0.0325 ± 0.0061

## UGGACCAACAGCUUGCAAAGUAUUUAGUUA
[1]
  pre-steady-state target cleavage rate: 1.38 ± 0.062
[2]
  pre-steady-state target cleavage rate: 0.0368 ± 0.0072

## UGGUCCUACUGCUUGCAUAGUAUUUAGUUA
[1]
  pre-steady-state target cleavage rate: 1.22 ± 0.05
[2]
  pre-steady-state target cleavage rate: 0.0687 ± 0.01

## UCGACCUACAGCUUGCAUAUAUUUAGUUA
[1]
  pre-steady-state target cleavage rate: 0.489 ± 0.044

## UCCUGGAACACCUUGCAUAGUUUUUAGUUA
[1]
  pre-steady-state target cleavage rate: 0.148 ± 0.023
[2]
  pre-steady-state target cleavage rate: 0.0142 ± 0.0044

## AGGACCUUCAGCUUGCAUAGUAUAUAGUUA
[1]
  pre-steady-state target cleavage rate: 0.827 ± 0.057
[2]
  pre-steady-state target cleavage rate: 0.0427 ± 0.009

## UCCUGGAUGUCCUUGCAUACUAUUUAGUUA
[1]
  pre-steady-state target cleavage rate: 0.0164 ± 0.0047
[2]
  pre-steady-state target cleavage rate: 0.00616 ± 0.0016

## UGGACCUACAGCCUGCAUAGUAUUUAGUUA
[1]
  pre-steady-state target cleavage rate: 1.34 ± 0.048
[2]
  pre-steady-state target cleavage rate: 0.0741 ± 0.013

## AGGACCUACAGGUAGCAUAGUAUUUAGUUA
[1]
  pre-steady-state target cleavage rate: 1.04 ± 0.054
[2]
  pre-steady-state target cleavage rate: 0.00995 ± 0.0022

## UCCUGCUACAGCUUGCAAAGUAUUUAGAAA
[1]
  pre-steady-state target cleavage rate: 0.319 ± 0.043
[2]
  pre-steady-state target cleavage rate: 0.00338 ± 0.0032

## AGUGACCUACAGCUUGCAUAGUAUUUAGUUA
[1]
  pre-steady-state target cleavage rate: 1.38 ± 0.056
[2]
  pre-steady-state target cleavage rate: 0.0885 ± 0.015

## UCGACCUACCAGCUUGCAUAGUAUUUAGUUA
[1]
  pre-steady-state target cleavage rate: 1.29 ± 0.064
[2]
  pre-steady-state target cleavage rate: 0.0725 ± 0.016

## UCCACCUACAGGUUGCAUAGUAUUUAGUAA
[1]
  pre-steady-state target cleavage rate: 0.866 ± 0.1
[2]
  pre-steady-state target cleavage rate: 0.0134 ± 0.0028

## UCCUGGAUGAGCUUGCAUAGUUUUUUGUUA
[1]
  pre-steady-state target cleavage rate: 0.0806 ± 0.014
[2]
  pre-steady-state target cleavage rate: 0.0177 ± 0.0048

## UCCUGGAACAGCUUGCAUACAAUUUAGUUA
[1]
  pre-steady-state target cleavage rate: 0.0117 ± 0.0047

## AGGACCUACGGCUUGCAUAGUAUUUAGUUA
[1]
  pre-steady-state target cleavage rate: 1.27 ± 0.077
[2]
  pre-steady-state target cleavage rate: 0.0872 ± 0.017

## UCCUGGUACAGCUUGCUUAGUAUUUAGUUA
[1]
  pre-steady-state target cleavage rate: 0.79 ± 0.037
[2]
  pre-steady-state target cleavage rate: 0.0523 ± 0.011

## AGGACCUACAGCUUGGAUAGUAUUUAGUAA
[1]
  pre-steady-state target cleavage rate: 1.02 ± 0.063
[2]
  pre-steady-state target cleavage rate: 0.0552 ± 0.012

## UCCUGCUACUCGUUGCAUAGUAUUUACAAA
[1]
  pre-steady-state target cleavage rate: 0.0303 ± 0.0091

## AGGACCUACAGCUUGCGUAGUAUUUAGUUA
[1]
  pre-steady-state target cleavage rate: 1.24 ± 0.077
[2]
  pre-steady-state target cleavage rate: 0.075 ± 0.013

## UGCGACCUACAGCUUGCAUAGUAUUUAGUUA
[1]
  pre-steady-state target cleavage rate: 1.41 ± 0.057
[2]
  pre-steady-state target cleavage rate: 0.0975 ± 0.02

## AGGACCUACAGCCUGCAUAGUAUUUAGUUA
[1]
  pre-steady-state target cleavage rate: 1.51 ± 0.063
[2]
  pre-steady-state target cleavage rate: 0.0892 ± 0.017

## UCGACCUACCGCUUGCAUAGUAUUUAGUUA
[1]
  pre-steady-state target cleavage rate: 1.64 ± 0.069
[2]
  pre-steady-state target cleavage rate: 0.0745 ± 0.015

## UCCUGGUACAGGUUGCAUAGUAUUUACUUA
[1]
  pre-steady-state target cleavage rate: 0.125 ± 0.035
[2]
  pre-steady-state target cleavage rate: 0.00733 ± 0.003

## UCGACCUACAGCUUGGAUAGUAUUUAGAAA
[1]
  pre-steady-state target cleavage rate: 0.372 ± 0.044
[2]
  pre-steady-state target cleavage rate: 0.00679 ± 0.002

## UCCUGGUACAGCUUGACAUAGUAUUUAGUUA
[1]
  pre-steady-state target cleavage rate: 0.271 ± 0.027

## UCCUGCUUGUGCUUGCAUAGUAUUUAGUAA
[1]
  pre-steady-state target cleavage rate: 0.133 ± 0.019
[2]
  pre-steady-state target cleavage rate: 0.0144 ± 0.0036
